# Source: PubChem BioAssay (NCI)
# Compounds without any hit were thinned out: in the full panel of roughly 83,000, 20% have a hit.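 Note: values are percent growth. 100 is the growth of untreated cells, values between 100 and 0 indicate rising inhibition; between -100 and 0 indicates cell death.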 Values without a mark were called inactive. Calls of active or inactive are those of the source. How the source made its calls: active means growth percent below 10; inactive means the rest.
# How the values were obtained:
# Assay in all cases: NCI-60 one-dose screen, 48 h (100 = growth as untreated, 0 = no growth, -100 = all killed)
# Conditions in all cases: 10 µM unless noted
# HCT-15 colon = tested on: HCT-15 colon
# HT29 colon = tested on: HT29 colon
# SNB-75 CNS = tested on: SNB-75 CNS
# SNB-19 CNS = tested on: SNB-19 CNS
# U251 CNS = tested on: U251 CNS
# PC-3 prostate = tested on: PC-3 prostate
# SK-MEL-5 melanoma = tested on: SK-MEL-5 melanoma
# UACC-62 melanoma = tested on: UACC-62 melanoma
# LOX IMVI melanoma = tested on: LOX IMVI melanoma
# SK-MEL-28 melanoma = tested on: SK-MEL-28 melanoma
# SK-MEL-2 melanoma = tested on: SK-MEL-2 melanoma
# EKVX NSCLC = tested on: EKVX NSCLC
# SN12C renal = tested on: SN12C renal
# UO-31 renal = tested on: UO-31 renal
# TK-10 renal = tested on: TK-10 renal
# ACHN renal = tested on: ACHN renal
# CAKI-1 renal = tested on: CAKI-1 renal
# A498 renal = tested on: A498 renal
# CCRF-CEM leukemia = tested on: CCRF-CEM leukemia
# MOLT-4 leukemia = tested on: MOLT-4 leukemia
Structure (SMILES),growth (HCT-15 colon),growth (HT29 colon),growth (SNB-75 CNS),growth (SNB-19 CNS),growth (U251 CNS),growth (PC-3 prostate),growth (SK-MEL-5 melanoma),growth (UACC-62 melanoma),growth (LOX IMVI melanoma),growth (SK-MEL-28 melanoma),growth (SK-MEL-2 melanoma),growth (EKVX NSCLC),growth (SN12C renal),growth (UO-31 renal),growth (TK-10 renal),growth (ACHN renal),growth (CAKI-1 renal),growth (A498 renal),growth (CCRF-CEM leukemia),growth (MOLT-4 leukemia)
COc1ccc(/C=N/NC(=O)c2ccc(-n3cc(-c4ccccc4)nn3)cc2)cc1OC,97.6%,100%,94%,107%,106%,94%,89.2%,76.7%,94.5%,88.8%,108%,102%,103%,108%,113%,98%,81%,100%,99.2%,95.6%
Cc1cn(-c2cc(NC(=O)c3cccc(C#Cc4cccc5[nH]nc(N)c45)c3)cc(C(F)(F)F)c2)cn1,25.8%,18.4%,48.1%,55.5%,43.7%,20.9%,34.5%,5.82% (active),7.02% (active),23.5%,22.5%,56.7%,29.9%,9.11% (active),78.8%,21.5%,75.7%,35.1%,15%,20.7%
CCCCCOC(=O)c1c(C)[nH]c(/C=C2\N=C(c3ccc[nH]3)C=C2OC)c1C,-28.8% (active),-28% (active),-28.1% (active),21.2%,-24.1% (active),12.3%,-100% (active),-70.9% (active),-99.7% (active),-45.8% (active),-71.2% (active),12.5%,3.4% (active),-69.6% (active),4.49% (active),-72.3% (active),-17.3% (active),-21% (active),-13.2% (active),9.58% (active)
COc1cc2oc(-c3cccc(NC(=O)c4ccccc4)c3)cc(=O)c2c(OC)c1OC,65.2%,77.1%,77.4%,91.4%,83.7%,53.1%,63.2%,66.8%,61.7%,73.2%,76.8%,103%,76.2%,51%,91.3%,61.6%,87.2%,59.4%,45.7%,40.7%
CCOC(=O)c1cc2c(n1Cc1cc(OC)c(OC)c(OC)c1)-c1nc(N)sc1CCC2,35.9%,19.3%,60.3%,61.3%,38.9%,26.3%,19.6%,35.5%,48.5%,69.4%,32.6%,65.6%,88.5%,57%,74.4%,77.2%,55.9%,7.34% (active),41.1%,66.7%
C=C1C(=O)O[C@H]2[C@H]1CC/C(COC(=O)c1cc3ccccc3s1)=C\CC[C@@]1(C)O[C@@H]21,-62.4% (active),-75.4% (active),-7.28% (active),-9.05% (active),-82.6% (active),-56% (active),-93.8% (active),-61.1% (active),-83.7% (active),-70.7% (active),-67.2% (active),-81.1% (active),-43.9% (active),-94.3% (active),-91.9% (active),-91.3% (active),-72.6% (active),61.9%,-25.3% (active),-4.09% (active)
O=C(CSc1oc(-c2ccccc2)nc1S(=O)(=O)c1ccccc1)Nc1ccc(F)cc1,73.7%,91.7%,87.8%,93.5%,93.8%,52.7%,78.8%,66.4%,94%,98.4%,87.6%,78.2%,89%,76.8%,91.8%,80.2%,73.1%,82.6%,84.7%,73.3%
